Compound activity from PubChem BioAssay.
Sampled rows, rich in hits. Any-hit rate of the full collection: about 3.5%.
Pf apPOL block: Pf-apPOL DNA polymerase inhibition. Recombinant Pf-apPOL, molecular beacon fluorescence, 1.5 h. inhibition, % at 10 µM. 0.25% of 210,000 active. AID 1794808
mHTT-CaM PPI inh: disrupts binding of mutant huntingtin to calmodulin. inhibition, % at 15 µM. 3.6% of 190,000 active. AID 1671202. AlphaScreen His-mHTT/GST-CaM binding, luminescence;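 note: 0% = both proteins with DMSO and 100% = one protein alone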
The depositor's hits bear a star; i = inactive; x = not tested or not shown. Cut-off read from the data, not from the text of the source: active = inhibition above about 50%; inactive = the rest.

SMILES	Pf apPOL block	mHTT-CaM PPI inh
CC1=C(C(=O)Nc2ccc(C)c(Cl)c2)C(c2ccccc2Cl)NC(=O)N1 (stereo unspecified)	-4	90*
NC(=O)c1cccc(N=c2oc3ccc(Br)cc3cc2C(N)=O)c1	4	71*
CCOC1=NC(=Cc2[nH]c(OCC)c(CC(=O)OC)c2C(=O)OC)C(C(=O)OC)=C1CC(=O)OC	i	x
COc1ccc(CC(=O)Nc2sc3c(c2C(N)=O)CCCCCC3)cc1OC	-1	6
CCCNc1c(N)cc(C(F)(F)F)cc1[N+](=O)[O-]	-41	55*
Oc1ccccc1CN1CCCC1	-1	1
COc1ccc(OC)c(C2CC(=O)Nc3n[nH]c(-c4ccccc4)c32)c1 (stereo unspecified)	2	94*
O=C(NCCCn1ccnc1)Nc1cccc(Cl)c1	0	89*
O=S(=O)(Nc1ccccc1F)c1ccc2[nH]c3c(c2c1)CCCC3	-6	56*
Cc1cccc(NS(=O)(=O)c2ccc(Cl)cc2)n1	0	-2
COc1cccc2cc(C(=O)Nc3nnc(Cc4ccc(Cl)s4)o3)oc12	-12	-8
CCN(CC)C(=O)C1CCN(c2nc3ccc(-c4cccs4)nc3s2)CC1	-1	64*
Cc1ccc(N2CCN(C(=O)CC(C)(C)C)C(C)C2=O)cc1Cl (stereo unspecified)	-2	-1
CCCOc1cc(C)c2c(=O)c(Oc3ccccc3)c(C)oc2c1	-2	-4
CN1c2ccccc2C(C)(C)C12C=Cc1cc([N+](=O)[O-])cc([N+](=O)[O-])c1O2 (stereo unspecified)	-4	8
CC1(C)CC(=O)C2=C(C1)c1c(ccc3ncccc13)NC2c1ccc(Cl)cc1 (stereo unspecified)	58*	18
COc1ccccc1-c1cn[nH]c1-c1ccc(OCC=C(C)C)cc1O	-3	68*
O[C@H]1C[C@H](c2ccc(Cl)cc2)N(Cc2cccs2)C[C@@H]1n1cc(-c2ccc(F)cc2)nn1	-2	100*
COc1ccc(C2(CNC(=O)c3ccc(OC)c([N+](=O)[O-])c3)CCCC2)cc1OC	1	9
Oc1cccc2ccc(/C=C/c3cc4c(cc3Cl)OCO4)nc12	-7	56*
COc1cccc(N2CC(C(=O)O)CC2=O)c1 (stereo unspecified)	-1	-4
Cc1cc(C)c(C2=NC(c3ccccc3)(c3ccccc3)c3ccccc3N2)c(=O)[nH]1	-8	32
CC1(C)CC(=O)C2=C(C1)c1c(ccc3ncccc13)NC2c1ccc2c(c1)OCO2 (stereo unspecified)	-3	33
COc1ccc(NCc2ccccc2[N+](=O)[O-])cc1OC	4	64*
CC(C)(C)NC(=O)c1c(F)cccc1F	-6	1
SMILES	Pf apPOL block	mHTT-CaM PPI inh
Cc1ccc(NC(=O)CN(C)S(=O)(=O)c2ccc3[nH]c4c(c3c2)CCCC4)cc1	0	48
Cc1ccc(S(=O)(=O)Nc2cccc(F)c2)cc1	-1	-7
O=C(NCC(=O)N1CCCC1)C1CCCCC1	-6	-8
COc1cccc(C2CC(c3ccc4c(c3)OCO4)=NC3(CCN(C(C)=O)CC3)N2)c1O (stereo unspecified)	1	33
O=C(NC1CCCC1)c1ccc2c(c1)nc1n2CCN(c2ccccc2)C1=O	1	-7
C=CCSc1nnc2c(n1)OC(c1ccc(N(C)C)cc1)N(C(C)=O)c1ccccc1-2 (stereo unspecified)	-17	64*
Cc1cc(C)c2c(c1)[nH]c1nnc(SCC(=O)NCc3ccccc3)nc12	-4	8
CC1(C)C2CCC1(C)C(OCC(O)CN1CCN(c3ccccc3)CC1)C2 (stereo unspecified)	0	52*
O=C(Nc1ccc(S(=O)(=O)Nc2nccs2)cc1)C(Cl)Cl	-6	7
O=C1CSC(c2ccccc2)N1c1ccc(I)cc1 (stereo unspecified)	0	-15
O=C1CCCC(=O)N1c1ccc(N2CCC(O)(c3cccc(C(F)(F)F)c3)CC2)c([N+](=O)[O-])c1	-21	93*
COc1cc(/C=C2/C(=O)ON=C2C)ccc1OCc1ccc(C)cc1	-9	70*
Cc1ccc(C(NC(=O)C(C)C)c2cc(Cl)c3cccnc3c2O)cc1 (stereo unspecified)	-10	24
CCc1cc2c(=O)c(-c3ccc4c(c3)OCO4)c(C(F)(F)F)oc2cc1O	2	1
Cc1cccc(N2CCN(C(=O)C3CCN(c4cncnc4N(C)C)CC3)CC2)c1C	2	52*
CCN1c2cc(F)ccc2C(=O)NC12CCN(C(=O)c1cccc(C)c1)CC2	0	-9
Cc1ccc(-c2c(C#N)c(SCC(=O)c3ccc(O)c(O)c3)nc3c2CCCC3)o1	-1	69*
CC(C)NC(=O)c1ccc(OCC2CCCN2C(=O)c2ccccc2C(F)(F)F)cc1 (stereo unspecified)	-5	3
COc1ccc(-n2c(CCC(=O)O)ccc2-c2cccs2)c(OC)c1	8	55*
COc1cc(C(CCN2CCOCC2)c2c(OC)cc(OC)c3c(-c4ccccc4)cc(=O)oc23)cc(OC)c1OC (stereo unspecified)	-22	75*
COc1ccc(Cl)cc1C(=O)NCC1CN(c2ccc3c(c2)OCO3)C(=O)O1 (stereo unspecified)	-3	-13
CC(C)(O)C#Cc1ccc(C#Cc2ccc(C#CC(C)(C)O)cc2)cc1	-6	3
COc1cccc(Nc2nc(-c3cc(C)ccc3C)cs2)c1	-2	63*
CC(=O)C1=C(C)NC(SCC(N)=O)=C(C#N)C1c1ccc(O)cc1 (stereo unspecified)	-4	-5
C=CCOc1ccc(C(Nc2ccccn2)c2ccc3cccnc3c2O)cc1 (stereo unspecified)	5	99*
SMILES	Pf apPOL block	mHTT-CaM PPI inh
CC(=O)N1CCc2cc(N3CC(C(=O)Nc4ccccc4Br)CC3=O)ccc21 (stereo unspecified)	-3	-1
O=C(Nc1ccccc1F)N1CC2CCCN2c2ccccc21 (stereo unspecified)	-4	24
CCOC(=O)c1nc(N2CCCC2)c2oc3ccccc3c2n1	-4	2
CCCn1cnc2ccc(-c3noc(Cc4cccs4)n3)cc21	-6	23
CC(C)C1C(=O)N(Cc2cn(CC3CCCCC3)nn2)CCS(=O)(=O)N1Cc1ccc(-c2ccc(F)cc2)cc1 (stereo unspecified)	-5	22
CCCNC(=O)c1cc(C)nc2ccc(F)cc12	-1	100*
Cc1ccc(-c2csc(Nc3ccccn3)n2)c(C)c1	-1	3
CCN1CCN(C(=O)c2c(C(C)C)nn(-c3cccc(C)c3)c2C(C)C)CC1	-2	13
COc1ccccc1NC(=O)c1c(NC(=O)c2ccco2)sc2c1CCCC2	1	-2
CC(=O)Nc1nc2nccc(-c3ccccc3)n2n1	-6	-4
CC(C)c1ccc(S(=O)(=O)NCCC2CCN(C(=O)c3ccccc3)CC2)cc1	-1	51*
